The results in this text go back to PMC11006913.

Residue numbers refer to the chain shown, from its start.

ALX1 (Homo sapiens, UniProt Q15699 118-204, L144V), sequence (Q15699 118-204 L144V): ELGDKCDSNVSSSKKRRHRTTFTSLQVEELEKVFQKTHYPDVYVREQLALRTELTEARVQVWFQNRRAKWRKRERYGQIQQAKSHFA
NKX3-2 (Homo sapiens, UniProt P78367 192-278, P234S), sequence (P78367 192-278 P234S): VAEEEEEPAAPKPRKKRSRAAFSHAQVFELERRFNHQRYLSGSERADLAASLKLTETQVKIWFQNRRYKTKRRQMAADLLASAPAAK
ALX1 (Homo sapiens, UniProt Q15699 118-204, L144R), sequence (Q15699 118-204 L144R): as the sequence (Q15699 118-204 L144V) above, with V27R counted along it

The first test concerns the target ALX1 (Homo sapiens, UniProt Q15699 118-204, L144V). Briefly: PBM; 200 nM protein, PBS. Particulars: dsDNA, one strand shown.
For GCCCACGA, the binding signal was 6.38 upbm affinity estimate (log intensity, higher = more binding, comparable within an allelic series).
Turning to CCGTGGGA, the binding signal was 6.49 upbm affinity estimate (log intensity, higher = more binding, comparable within an allelic series).
On the same count and under the same terms, as for CGCGGGCC, the figure is 6.41 upbm affinity estimate (log intensity, higher = more binding, comparable within an allelic series).

For the next test, the target named is T1, NKX2-6 (Homo sapiens, UniProt A6NCS4 118-204).
T1 sequence: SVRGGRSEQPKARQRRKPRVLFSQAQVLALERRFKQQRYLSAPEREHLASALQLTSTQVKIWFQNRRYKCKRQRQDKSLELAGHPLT
Kind of test: PBM; 200 nM protein, PBS. As to conditions: dsDNA, one strand shown.
For the sequence GGGGGACC, the binding signal was 9.01 upbm affinity estimate (log intensity, higher = more binding, comparable within an allelic series).
On the same count and under the same terms, as for AAAGTGCA, the figure is 12.2 upbm affinity estimate (log intensity, higher = more binding, comparable within an allelic series); as for GATAAGTA, 13.3 upbm affinity estimate (log intensity, higher = more binding, comparable within an allelic series).
ATCACTTA: the binding signal is 13.3 upbm affinity estimate (log intensity, higher = more binding, comparable within an allelic series).

A further test has as its target ALX1 (Homo sapiens, UniProt Q15699 118-204, L144R). Kind of test: PBM; 200 nM protein, PBS. Particulars: dsDNA, one strand shown.
As for GCCCACGA, the binding signal is 6.28 upbm affinity estimate (log intensity, higher = more binding, comparable within an allelic series).
For CCGTGGGA, the binding signal is 6.42 upbm affinity estimate (log intensity, higher = more binding, comparable within an allelic series).
On the same count and under the same terms, then CGCGGGCC, with 6.28 upbm affinity estimate (log intensity, higher = more binding, comparable within an allelic series).

Another test deals with PROP1 (Homo sapiens, UniProt O75360 56-141). Briefly: PBM; 200 nM protein, PBS. Particulars: dsDNA, one strand shown.
PROP1 (Homo sapiens, UniProt O75360 56-141), sequence (O75360 56-141): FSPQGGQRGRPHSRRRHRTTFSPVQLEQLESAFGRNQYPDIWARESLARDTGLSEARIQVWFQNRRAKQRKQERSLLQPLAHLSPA
For the sequence AGCCCCCG, the binding signal was 6.76 upbm affinity estimate (log intensity, higher = more binding, comparable within an allelic series).
Same read-out and setting: as for CACAGGCC, the figure is 6.73 upbm affinity estimate (log intensity, higher = more binding, comparable within an allelic series).
Still for that read-out and setting: as for GTCGATAA, the figure is 8.04 upbm affinity estimate (log intensity, higher = more binding, comparable within an allelic series); as for ACCTGGTG, 6.8 upbm affinity estimate (log intensity, higher = more binding, comparable within an allelic series).

The target of the next test is PROP1 (Homo sapiens, UniProt O75360 56-141, R99H). Kind of test: PBM; 200 nM protein, PBS. As to conditions: dsDNA, one strand shown.
PROP1 (Homo sapiens, UniProt O75360 56-141, R99H), sequence (O75360 56-141 R99H): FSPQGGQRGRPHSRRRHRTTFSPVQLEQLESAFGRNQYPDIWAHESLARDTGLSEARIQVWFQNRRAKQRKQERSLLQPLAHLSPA
AGCCCCCG: the binding signal was 6.62 upbm affinity estimate (log intensity, higher = more binding, comparable within an allelic series).
In the case of CACAGGCC, the binding signal is 6.9 upbm affinity estimate (log intensity, higher = more binding, comparable within an allelic series).
Still for that read-out and setting: then ACCTGGTG, with 6.74 upbm affinity estimate (log intensity, higher = more binding, comparable within an allelic series).

The target of another test is T2, NKX2-6 (Homo sapiens, UniProt A6NCS4 118-204, F151L).
T2 sequence: T1 sequence with F34L
Briefly: PBM; 200 nM protein, PBS. As to conditions: dsDNA, one strand shown.
In the case of GGGGGACC, the binding signal was 8.91 upbm affinity estimate (log intensity, higher = more binding, comparable within an allelic series).
The same measure, in the same setting: then AAAGTGCA, with 10.1 upbm affinity estimate (log intensity, higher = more binding, comparable within an allelic series).
ACAAGTGC: the binding signal was 10.6 upbm affinity estimate (log intensity, higher = more binding, comparable within an allelic series).
Regarding CACTTACA, the binding signal is 10.6 upbm affinity estimate (log intensity, higher = more binding, comparable within an allelic series).
As for GATAAGTA, the binding signal is 10.6 upbm affinity estimate (log intensity, higher = more binding, comparable within an allelic series).
The same measure, in the same setting: then ATCACTTA, with 10.4 upbm affinity estimate (log intensity, higher = more binding, comparable within an allelic series).

For a further test, the target named is HOXC9 (Homo sapiens, UniProt P31274 178-260, R222W). Briefly: PBM; 200 nM protein, PBS. As to conditions: dsDNA, one strand shown.
HOXC9, sequence (P31274 178-260 R222W): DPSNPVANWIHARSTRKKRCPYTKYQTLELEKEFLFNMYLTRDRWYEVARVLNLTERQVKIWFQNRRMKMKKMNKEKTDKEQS
Take ATTGCGCA: the binding signal is 10.1 upbm affinity estimate (log intensity, higher = more binding, comparable within an allelic series).
On the same count and under the same terms, as for GTCGATAA, the figure is 10.3 upbm affinity estimate (log intensity, higher = more binding, comparable within an allelic series).
Take ATTAGAGG: the binding signal was 10.2 upbm affinity estimate (log intensity, higher = more binding, comparable within an allelic series).
Same read-out and setting: as for ACCCTTAT, the figure is 10.2 upbm affinity estimate (log intensity, higher = more binding, comparable within an allelic series).
Regarding GCTCTTAA, the binding signal was 10.2 upbm affinity estimate (log intensity, higher = more binding, comparable within an allelic series).

The next test deals with PROP1 (Homo sapiens, UniProt O75360 56-141, F88S). Kind of test: PBM; 200 nM protein, PBS. As to conditions: dsDNA, one strand shown.
PROP1 (Homo sapiens, UniProt O75360 56-141, F88S), sequence (O75360 56-141 F88S): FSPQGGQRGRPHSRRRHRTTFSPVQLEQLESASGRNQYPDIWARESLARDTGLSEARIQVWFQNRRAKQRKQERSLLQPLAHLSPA
For AGCCCCCG, the binding signal is 6.15 upbm affinity estimate (log intensity, higher = more binding, comparable within an allelic series).
Still for that read-out and setting: as for CACAGGCC, the figure is 6.72 upbm affinity estimate (log intensity, higher = more binding, comparable within an allelic series).
On to ACCTGGTG, for which the binding signal is 6.77 upbm affinity estimate (log intensity, higher = more binding, comparable within an allelic series).

A further test concerns the target NKX3-2 (Homo sapiens, UniProt P78367 192-278, P234S). Briefly: PBM; 200 nM protein, PBS. As to conditions: dsDNA, one strand shown.
Regarding AAAGTGGT, the binding signal was 12.7 upbm affinity estimate (log intensity, higher = more binding, comparable within an allelic series).
AAGTGGGG: the binding signal is 12.7 upbm affinity estimate (log intensity, higher = more binding, comparable within an allelic series).
Still for that read-out and setting: as for AAGTACAT, the figure is 12.4 upbm affinity estimate (log intensity, higher = more binding, comparable within an allelic series); as for AAGTGGCA, 12.6 upbm affinity estimate (log intensity, higher = more binding, comparable within an allelic series).
Same read-out and setting: then GACCCGAC, with 10.7 upbm affinity estimate (log intensity, higher = more binding, comparable within an allelic series); and AAGTGCAC, with 12.6 upbm affinity estimate (log intensity, higher = more binding, comparable within an allelic series); and TACACTCA, with 11.9 upbm affinity estimate (log intensity, higher = more binding, comparable within an allelic series).
The same measure, in the same setting: then CACTTACA, with 12.6 upbm affinity estimate (log intensity, higher = more binding, comparable within an allelic series).
With AAGGCCCA, the binding signal was 10.7 upbm affinity estimate (log intensity, higher = more binding, comparable within an allelic series).
As to AAGTGCTC, the binding signal is 12.5 upbm affinity estimate (log intensity, higher = more binding, comparable within an allelic series).
The same measure, in the same setting: as for AAGTGGTG, the figure is 12.7 upbm affinity estimate (log intensity, higher = more binding, comparable within an allelic series); as for CGCGGGCC, 10.4 upbm affinity estimate (log intensity, higher = more binding, comparable within an allelic series).

The target in a further test is ALX1 (Homo sapiens, UniProt Q15699 118-204). Briefly: PBM; 200 nM protein, PBS. As to conditions: dsDNA, one strand shown.
ALX1 (Homo sapiens, UniProt Q15699 118-204), sequence (Q15699 118-204): as the sequence (Q15699 118-204 L144V) above, with V27L counted along it
Take GCCCACGA: the binding signal is 6.37 upbm affinity estimate (log intensity, higher = more binding, comparable within an allelic series).
The same measure, in the same setting: then CCGTGGGA, with 6.53 upbm affinity estimate (log intensity, higher = more binding, comparable within an allelic series); and CGCGGGCC, with 6.3 upbm affinity estimate (log intensity, higher = more binding, comparable within an allelic series).

The target of another test is NKX3-2 (Homo sapiens, UniProt P78367 192-278). Kind of test: PBM; 200 nM protein, PBS. Particulars: dsDNA, one strand shown.
NKX3-2 (Homo sapiens, UniProt P78367 192-278), sequence (P78367 192-278): as the sequence (P78367 192-278 P234S) above, with S43P counted along it
As for AAAGTGGT, the binding signal was 12.8 upbm affinity estimate (log intensity, higher = more binding, comparable within an allelic series).
As for AAGTGGGG, the binding signal is 12.8 upbm affinity estimate (log intensity, higher = more binding, comparable within an allelic series).
For the sequence AAGTACAT, the binding signal is 12.6 upbm affinity estimate (log intensity, higher = more binding, comparable within an allelic series).
Still for that read-out and setting: as for AAGTGGCA, the figure is 12.7 upbm affinity estimate (log intensity, higher = more binding, comparable within an allelic series); as for GACCCGAC, 10.7 upbm affinity estimate (log intensity, higher = more binding, comparable within an allelic series).
As to AAGTGCAC, the binding signal is 12.7 upbm affinity estimate (log intensity, higher = more binding, comparable within an allelic series).
On the same count and under the same terms, as for TACACTCA, the figure is 12 upbm affinity estimate (log intensity, higher = more binding, comparable within an allelic series); as for CACTTACA, 12.6 upbm affinity estimate (log intensity, higher = more binding, comparable within an allelic series); as for AAGGCCCA, 10.7 upbm affinity estimate (log intensity, higher = more binding, comparable within an allelic series).
In the case of AAGTGCTC, the binding signal was 12.7 upbm affinity estimate (log intensity, higher = more binding, comparable within an allelic series).
Same read-out and setting: then AAGTGGTG, with 12.8 upbm affinity estimate (log intensity, higher = more binding, comparable within an allelic series).
As for CGCGGGCC, the binding signal was 10.4 upbm affinity estimate (log intensity, higher = more binding, comparable within an allelic series).
